{
  "source": "ChEMBL document CHEMBL3988442",
  "about": "“University of Dundee, Small-Polar-MMV Screening Library” (2021)",
  "note": "Hit rate of the full screen: of about 48,000 compounds, about 13,000 (27%) showed an effect of 50% or more. Some of the results follow.",
  "data": [
    {"tested_on": "Wolbachia pipientis", "test": "Anti-Wolbachia Cell-Based Screen", "format": "functional", "parameters": "scale not given: in the data most compounds retested in dose-response had high values", "details": "5 µM", "units": {"Percent Effect": "%"}, "values": [
      {"smiles": "O=C(C1CCCN(C2CCOCC2)C1)N1CCc2ncccc2C1", "note": "(centres undefined)", "Percent Effect": 101.2},
      {"smiles": "Cc1ccccc1OCCN(C)Cc1noc(CC(C)C)n1", "Percent Effect": -23.34},
      {"smiles": "CC(C)[C@H]1CN(CCS(C)(=O)=O)C[C@@H]1NC(=O)c1ccc(=O)[nH]c1", "Percent Effect": -6.33},
      {"smiles": "O=C(Cn1ccnc1)N1C[C@@H]2CC[C@H](Oc3ccccc3)[C@@H]2C1", "Percent Effect": -14.9},
      {"smiles": "CC1CN(c2ccc(CNC(=O)c3ccn(C)c(=O)c3)cn2)CCO1", "note": "(centres undefined)", "Percent Effect": -2.154},
      {"smiles": "COc1cccc(COCC(=O)N2CCCC(c3cc(C)[nH]n3)C2)c1", "note": "(centres undefined)", "Percent Effect": 9.679},
      {"smiles": "CCC(C)Oc1cc(C(=O)N(c2cccnc2)C(C)C)ccn1", "note": "(centres undefined)", "Percent Effect": -13.41},
      {"smiles": "Cc1ncncc1C(=O)N1CCCC(c2[nH]ncc2S(C)(=O)=O)C1", "note": "(centres undefined)", "Percent Effect": 130.2},
      {"smiles": "CCCn1ncc(C(=O)NC(C)c2c(C)nn(CC)c2C)c1C", "note": "(centres undefined)", "Percent Effect": 101.8},
      {"smiles": "Cc1ccc(CN2CCOC3(CCN(C(=O)C4CCOC4)CC3)C2)cc1.O=C(O)C(F)(F)F", "note": "(centres undefined)", "Percent Effect": 2.988},
      {"smiles": "Cc1oc(C(=O)O)cc1S(=O)(=O)Nc1c(F)cccc1-n1cccn1", "Percent Effect": -6.217},
      {"smiles": "CC1c2ncc(Cn3cncn3)n2CCN1CC1CCOCC1.O=C(O)C(F)(F)F", "note": "(centres undefined)", "Percent Effect": 55.37},
      {"smiles": "NCC1Cc2cc(-c3cncc(C(=O)N4CCCCC4)n3)cc(F)c2O1", "note": "(centres undefined)", "Percent Effect": -1.954},
      {"smiles": "CC(C)(C)C(=O)N1C[C@@H](F)[C@@H](OCc2nc3ccccc3o2)C1", "Percent Effect": -2.26},
      {"smiles": "O=C(NCCN1CCOCC1)c1ccnn1-c1ccc2ccccn12.O=C(O)C(F)(F)F", "Percent Effect": -0.1496},
      {"smiles": "CCc1noc(C)c1C(=O)N1CCCC1c1c(C)nn(C)c1OC", "note": "(centres undefined)", "Percent Effect": -9.828},
      {"smiles": "Cn1ccnc1C(=O)NCc1cc(=O)n2c(n1)CN(CC1CC1)CCC2", "Percent Effect": -4.321},
      {"smiles": "COC(C)c1cccc(NCc2cccs2)c1", "note": "(centres undefined)", "Percent Effect": 2.749},
      {"smiles": "CCCS(=O)(=O)N[C@H]1CN(c2ncccc2C(N)=O)C[C@@H]1C(C)C", "Percent Effect": -5.813},
      {"smiles": "COCc1noc(-c2ccc(N(C)Cc3c(C)n[nH]c3C)nc2)n1", "Percent Effect": -8.806},
      {"smiles": "CC(C)N(CCNC(=O)c1ccc(S(=O)(=O)NC2CC2)cc1)C(C)C", "Percent Effect": -4.232},
      {"smiles": "COCc1noc(CCNc2ncnc3c2CCNCC3)n1", "Percent Effect": 1.85},
      {"smiles": "Cc1csc(CNC(=O)NCC(O)c2ccc(F)cc2)n1", "note": "(centres undefined)", "Percent Effect": 8.268},
      {"smiles": "CC(=O)Nc1nc(COc2nc(C)no2)cs1", "Percent Effect": -3.939},
      {"smiles": "CN1CSC[C@H]1C(=O)N1CCN(Cc2cccc(Cl)c2)CC1", "Percent Effect": -11.1},
      {"smiles": "Cc1cc(C(=O)NCCC2CCN(C)CC2)ccc1N(C)S(C)(=O)=O", "Percent Effect": -18.47},
      {"smiles": "CC(C)(C)OC(=O)NC1CCCN(Cc2cccc(O)c2)C1", "note": "(centres undefined)", "Percent Effect": -3.79},
      {"smiles": "c1cncc(COCC2CNCc3nccn3C2)c1", "note": "(centres undefined)", "Percent Effect": 6.541},
      {"smiles": "Cc1nc(C)c(CC(=O)N2CCC(Oc3ccccc3)CC2)c(=O)[nH]1", "Percent Effect": 3.027},
      {"smiles": "CCOCCC(=O)N1CCCCC1CCn1cccn1", "note": "(centres undefined)", "Percent Effect": -10.55},
      {"smiles": "Cc1cccc(CN2Cc3[nH]nc(COc4cccnc4)c3C2)n1.O=C(O)C(F)(F)F.O=C(O)C(F)(F)F.O=C(O)C(F)(F)F", "Percent Effect": 3.508},
      {"smiles": "CN(c1ccc(CNC(=O)c2c[nH]c(=O)c(Cl)c2)cc1)C1CCCCC1", "Percent Effect": 0.5041},
      {"smiles": "CC(c1nc(C2CC2)no1)N1CCN(CCCN2CCCC2=O)CC1", "note": "(centres undefined)", "Percent Effect": 95.99},
      {"smiles": "Cc1noc(C)c1CNC(=O)C(C)Oc1ccccc1F", "note": "(centres undefined)", "Percent Effect": -0.2471},
      {"smiles": "CCN1CC(C(=O)N(C)Cc2ccon2)CC1=O", "note": "(centres undefined)", "Percent Effect": 8.13},
      {"smiles": "Cc1ccnc(C2(C)CCCN2S(=O)(=O)c2c(C)noc2C)n1", "note": "(centres undefined)", "Percent Effect": 125.2},
      {"smiles": "Cc1nc(C2CCCN2C(=O)CCCn2cncn2)no1", "note": "(centres undefined)", "Percent Effect": 100.4},
      {"smiles": "C[C@]1(O)CN(Cc2ncccc2F)CC[C@@H]1Oc1cccc(F)c1", "Percent Effect": 113.6},
      {"smiles": "CC(C)COC(C)C(=O)N1CCCCCC1", "note": "(centres undefined)", "Percent Effect": -3.624},
      {"smiles": "COCCN(Cc1ccccn1)C(=O)CC1OCCc2ccsc21", "note": "(centres undefined)", "Percent Effect": 1.398},
      {"smiles": "O=C(Cc1cccs1)N1CCOC(c2cccc(O)c2)C1", "note": "(centres undefined)", "Percent Effect": -7.888},
      {"smiles": "Cn1cccc1C(=O)N1CCCC1c1ccc(CN2CCOCC2)cn1", "note": "(centres undefined)", "Percent Effect": 73.28},
      {"smiles": "O=C(c1cnccn1)N1CCCC(Cn2cc(C3CC3)nn2)C1", "note": "(centres undefined)", "Percent Effect": -22.35},
      {"smiles": "CN(Cc1ccc(Cl)c(F)c1)C(=O)c1ccncc1F", "Percent Effect": 5.158},
      {"smiles": "CCOCC(=O)NCCc1nc(C2CC2)cc(C(F)(F)F)n1", "Percent Effect": 130.2},
      {"smiles": "COCC(=O)N1CCOC(c2cccc(-c3cncnc3)n2)C1", "note": "(centres undefined)", "Percent Effect": 151.1},
      {"smiles": "Fc1ccc(Cn2ncc3c2CN(c2ncccn2)C3)cc1", "Percent Effect": -12.4},
      {"smiles": "CCc1n[nH]c(C2CN(C(=O)Cc3cccs3)CCO2)n1", "note": "(centres undefined)", "Percent Effect": 122.2},
      {"smiles": "COc1ccc(SC(C)C(=O)N2CCC(NC(=O)C3CC3)CC2)cc1", "note": "(centres undefined)", "Percent Effect": -11.29},
      {"smiles": "O=C(NCc1cccnc1)c1ccc2nccn2c1", "Percent Effect": 107.5},
      {"smiles": "Cc1ccc(C(=O)N2CCn3cc(CN(C)Cc4ccco4)nc3C2)o1.O=C(O)C(F)(F)F", "Percent Effect": -7.52},
      {"smiles": "O=C(CCC1CCCO1)N1CCc2nc(-c3cnccn3)nc(O)c2C1", "note": "(centres undefined)", "Percent Effect": 116.1},
      {"smiles": "Cc1cccc2c(CCNC(=O)NCCC[S+](C)[O-])c[nH]c12", "note": "(centres undefined)", "Percent Effect": 21.8},
      {"smiles": "CC(C)N(C)Cc1nnc2n1CCCN(c1ncccn1)C2.O=C(O)C(F)(F)F", "Percent Effect": 99.37}
    ]}
  ]
}
